Assay outcomes (PubChem BioAssay)
Most compounds without a hit are left out; they make up all but 2.4% or so of the library.
Pol iota inh: blocks human DNA polymerase iota activity. Pol iota fluorescent replication assay, 10 min. Potency, µM (titrated, usually from 115 µM), without a hit: at the highest dose activity, negative = inhibition, usual class: inhibitors. 390,000 compounds, 1% hits. AID 588590
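Pol iota at 10 nM preincubated 15 min with compounds at room temperature; reaction started with fluorescent substrate, 50 nM final. Fluorescence read kinetically at 0 and 10 min; buffer-only wells as negative control.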
WRN inhibitor: inhibitors of human WRN helicase; WRN helicase unwinding, fluorescent forked duplex, kinetic; 360,000 compounds, 0.46% hits; Potency, µM (top dose mostly 114 µM), for the others: top-dose activity change, negative = inhibition, actives largely listed as inhibitors; Q14191; also: % is scaled to controls: 0 for no effect and ±100 for the full control effect; nearly all actives have a fitted effect of over 55% in size
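WRN at 20 nM final was preincubated with compound for 15 min at room temperature; reaction started with 100 nM forked duplex oligonucleotide carrying fluorophore and quencher plus 2 mM ATP (final). Unwinding followed kinetically by red fluorescence (ex 525/em 598 nm).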
POLB inh: inhibitors of human DNA polymerase beta; P06746; Pol beta primer extension/strand displacement, fluorescence kinetic; Potency, µM (doses to about 114 µM), for the others: at the highest dose activity change, negative = inhibition, actives largely listed as inhibitors; 340,000 compounds, 1.3% hits; also: % is scaled to controls: 0 for no effect and ±100 for the full control effect
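Homogeneous kinetic assay of primer extension and strand displacement by 10 nM Pol beta, preincubated 15 min at room temperature with compound before 50 nM substrate (final) was added. Read at 0 and 10 min; four-parameter Hill fit.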
Pol kappa inh-1: blocks human DNA polymerase kappa activity. 400,000 compounds, 0.53% hits. Q9UBT6. Potency, µM (titrated, usually from 107 µM), for the others: at the top dose activity, negative = inhibition, most hits filed as inhibitors. purified Pol kappa, fluorescent DNA synthesis assay, 10 min; also: % is scaled to controls: 0 for no effect and ±100 for the full control effect
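10 nM Pol kappa preincubated 15 min at room temperature with compounds, then reaction started with substrate at 50 nM final. Fluorescence read kinetically at 0 and 10 min; buffer-only wells served as negative control.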
FEN1 inh-1: blocks human flap endonuclease 1. P39748. Recombinant FEN1 flap cleavage, fluorescence, 15 min. Potency, µM (top dose mostly 114 µM), for the others: at the highest dose activity change, negative = inhibition, actives largely listed as inhibitors. 390,000 compounds, 0.35% hits. AID 588795; also: % is scaled to controls: 0 for no effect and ±100 for the full control effect; nearly all actives have a fitted effect of over 65% in size
Target sequence (P39748 whole entry, looked up): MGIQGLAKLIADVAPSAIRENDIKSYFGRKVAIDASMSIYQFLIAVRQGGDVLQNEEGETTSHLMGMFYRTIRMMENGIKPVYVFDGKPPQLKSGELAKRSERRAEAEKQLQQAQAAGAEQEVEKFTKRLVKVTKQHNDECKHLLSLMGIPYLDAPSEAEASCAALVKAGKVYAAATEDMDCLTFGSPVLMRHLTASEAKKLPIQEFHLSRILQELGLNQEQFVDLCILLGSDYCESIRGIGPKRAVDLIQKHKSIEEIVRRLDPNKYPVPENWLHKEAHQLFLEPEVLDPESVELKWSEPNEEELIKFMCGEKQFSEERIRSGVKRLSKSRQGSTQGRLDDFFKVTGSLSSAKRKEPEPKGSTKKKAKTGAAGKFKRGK
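FEN1 at 10 nM, compound pretreatment for 15 min (room temperature), 50 nM final substrate to initiate; endpoint reads at 0 and 15 min; DMSO-only plates used as vehicle background.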
Pol eta inh-1: blocks human DNA polymerase eta activity; recombinant Pol eta, fluorescent DNA replication assay; Potency, µM (doses to about 114 µM), for the others: at the highest dose activity change, negative = inhibition, actives largely listed as inhibitors; Q9Y253; 390,000 compounds, 1.2% hits; also: % is scaled to controls: 0 for no effect and ±100 for the full control effect
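Pol eta at 10 nM preincubated with compounds 15 min at room temperature; reaction started with fluorescent substrate (50 nM final) and read kinetically at 0 and 10 min.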
Pol kappa inh-2: confirmation of human DNA polymerase kappa inhibitors; shares compounds with Pol eta inh-1; purified Pol-kappa, fluorescent strand-displacement substrate; Potency, µM, usual class: inhibitors; 920 compounds, 76% hits
Pol eta inh-2: Pol eta (human) inhibition, cherry-pick confirmation; shares compounds with Pol eta inh-1; 2,600 compounds, 64% hits; Potency, µM, most hits filed as inhibitors; Pol eta primer extension, TAMRA/BHQ fluorescence, 10 min
FEN1 inh-2: confirmation of human FEN1 inhibitors; shares compounds with FEN1 inh-1; AID 720498; FEN1 flap cleavage, TAMRA/BHQ2 fluorogenic DNA substrate; Potency, µM, usual class: inhibitors; 880 compounds, 79% hits; also: nearly all actives have a fitted effect of over 60% in size
* hit, by the source's call; ? = inconclusive; nt = not tested or not shown; [ ] = dose if it differs, or a comment. Calls follow the shape of the dose curve; as a rule, active = well fitted curve in the direction sought with a large enough effect; inconclusive = small, poorly fitted or top-dose-only effect, or another doubt; inactive = no such curve, though single readings can be large; an effect the other way counts as inactive or inconclusive. Potency is read from the fitted curve at half-maximal effect.

SMILES | Pol iota inh | WRN inhibitor | POLB inh | Pol kappa inh-1 | FEN1 inh-1 | Pol eta inh-1 | Pol eta inh-2 | FEN1 inh-2 | others
O=c1cc(-c2ccc(O)cc2)oc2ccc3ccccc3c12 | 40µM* | -24% | nt | -24% | ? | ? | nt | ? | Pol kappa inh-2=?
CCOc1ccc(NC2=CC(=O)CC(c3ccco3)C2)cc1 (centres undefined) | 8% | -1% | -7% | -8% | 1% | -6% | nt | nt
COC(=O)c1c(C)sc(-c2c(-c3ccc4c(c3)OCCO4)[nH]c3c2c(=O)n(C)c(=O)n3C)c1O | 6% | nt | 1% | -17% | -6% | nt | nt | nt
COc1ccccc1Nc1nnc(C)c(=O)[nH]1 | 15% | 13% | 30% | -2% | -3% | 2% | nt | nt
O=C(/C=C/c1ccco1)Nc1nc(-c2ccccc2)cs1 | 31% | -22% | 0% | 2% | 3% | -6% | nt | nt
C=CCOc1ccc(Br)cc1/C=C1/SC(=Nc2ccc(C(=O)O)cc2)NC1=O | ? | -11%[11.6 µM] | ? | -18% | 25µM* | 20µM* | 85* | ?
CC1CCN(C(=O)COC(=O)c2ccc([N+](=O)[O-])o2)CC1 | 50µM* | -10%[11.6 µM] | nt | -6% | ? | 50µM* | ? | 6*
O=C(N=Nc1c(O)[nH]c2ccc([N+](=O)[O-])cc12)c1cc(-c2ccccc2Cl)nc2ccccc12 | ? | -20%[11.6 µM] | ? | -12%[60.1 µM] | -3% | ? | nt | nt | Pol kappa inh-2=?
Cc1[nH]n(C(N)=S)c(=O)c1C(c1ccccc1)C(C#N)C#N (centres undefined) | ? | -22%[57.1 µM] | -2% | -7% | -2% | -16% | nt | nt
COc1cc2c(NC3CCN(C)CC3)nc(N3CCN(C)CC3)nc2cc1OCCCN(C)C | ? | nt | nt | -20% | ? | nt | nt | nt
CC(=O)c1ccc(C(=O)N(Cc2cccnc2)c2nc3c(C)c(C)ccc3s2)cc1 | 16% | nt | -1% | -13%[60.1 µM] | -1% | -10% | nt | nt
COC(=O)COc1ccc(C2Nc3c(Cl)ccc(C(=O)O)c3C3C=CCC32)cc1 (centres undefined) | ? | 22µM* | ? | ? | ? | 28µM* | 48* | nt
CC1(C)O[C@@H]2C[C@H]3[C@@H]4CCC5=CC(=O)C=C[C@]5(C)[C@H]4C(O)C[C@]3(C)[C@]2(C(=O)CO)O1 (some centres undefined) | nt | nt | nt | -1%[19.4 µM] | nt | nt | nt | nt
NC(N)=Nc1nc(-c2ccccc2)c2ccccc2n1 | 25% | 56% | -23% | 7% | ? | -11% | nt | ?
COc1ccc(Nc2c3c(nc4ccc(NC(=O)/C=C/c5cccc(OC)c5OC)cc24)CCCC3)cc1OC | ? | nt | ? | 13µM* | -5% | -7% | nt | nt | Pol kappa inh-2=3.4*
CCn1cc(C(=O)O)c(=O)c2cc(F)c(N/N=C/c3ccccc3[N+](=O)[O-])cc21 | 13% | ? | ? | -4% | -20% | 5.6µM* | 43* | 7.6*
Cc1c(Cl)cnc(NC(=O)COC(=O)c2ccc([N+](=O)[O-])s2)c1Cl | 25µM* | ? | 28µM* | -44% | ? | 18µM* | 85* | 8.5*
CCOCCc1nnc(NC(=O)C(=O)c2cc(C)n(-c3cccc(Cl)c3)c2C)s1 | 169% | nt | 28% | -6% | -23% | -4% | nt | nt
Cc1ccc(S(=O)(=O)NCCSCc2ccco2)cc1 | -8% | -2% | -10% | -5% | -4% | -5% | nt | nt
CCOC(=O)c1c(O)c(O)c(C(=O)OCC)n1-c1ccccc1 | -17%[58.9 µM] | 5% | 10% | -13% | 18µM* | -1% | nt | 9.5*
O=C(N/N=C/c1ccco1)C1CC1 | 18% | -15% | 14% | -17% | 0% | -9% | nt | nt
Cc1[nH]n(-c2ncc(-c3ccccc3)s2)c(=O)c1C(c1ccc(Cl)cc1)C(C#N)C#N (centres undefined) | ? | ? | 32µM* | ? | -7% | 28µM* | ? | nt
CCCS(=O)(=O)c1ncc(Cl)c(C(=O)Nc2c(C(=O)c3ccccc3)oc3ccccc23)n1 | 9% | nt | 9% | 18% | 0% | -15% | nt | nt
COc1cc2cc3c(N)c(C(=O)Nc4sc(C)c(C)c4C#N)sc3nc2cc1OC | 7.9µM* | ? | 7.9µM* | 32µM* | 50µM* | 28µM* | 30* | 43*
C#CCOc1ccc(Cl)cc1/C=C1/C(=O)ON=C1C | -28% | -3% | -12% | 1% | 3% | -7% | nt | nt
SMILES | Pol iota inh | WRN inhibitor | POLB inh | Pol kappa inh-1 | FEN1 inh-1 | Pol eta inh-1 | Pol eta inh-2 | FEN1 inh-2 | others
CN1C(C(=O)Nc2ccccn2)C(=O)c2sc(Cl)cc2S1(=O)=O (centres undefined) | nt | nt | nt | -10%[60.1 µM] | nt | nt | nt | nt
COc1ccc(-c2cc(=O)c3c(O)cc(OC4OC(COC5OC(C)C(O)C(O)C5O)C(O)C(O)C4O)cc3o2)cc1O (centres undefined) | ? | -8%[11.6 µM] | nt | ? | 50µM* | 22µM* | 30* | ? | Pol kappa inh-2=12*
CCOc1ccc(-n2c(=O)c3ccccc3c3ccccc3c2=O)cc1 | 42% | ? | -4% | -13% | -8% | -8% | nt | nt
O=C(COC(=O)c1ccc([N+](=O)[O-])s1)NCc1ccc(F)cc1 | ? | -5%[11.6 µM] | ? | -27% | -10% | 79µM* | ? | 6.7*
COc1ccc(-c2cc(=S)ss2)cc1 | nt | nt | nt | 2%[19.4 µM] | nt | nt | nt | nt
CSC1=NSC2=NC(=O)/C(=C/c3coc4ccccc4c3=O)C(=N)N12 | -13% | 35µM* | 40µM* | ? | 79µM* | 14µM* | nt | nt | Pol kappa inh-2=67*
O=C(O)c1cc(Cl)ccc1-c1ccc(/C=C/c2cc(C(F)(F)F)[nH]c(=O)n2)o1 | ? | ? | -30% | ? | ? | 50µM* | 38* | 60*
Cc1csc(N=Cc2ccc([N+](=O)[O-])o2)n1 | nt | ? | nt | nt | nt | 18µM* | ? | 30*
Nc1ccc(Br)c2cccnc12 | ? | -15% | 20% | 2% | ? | ? | ? | 67*
O=C1NC(=O)/C(=C/c2ccc(-c3cc(C(=O)O)ccc3Cl)o2)S1 | 40µM* | -10%[11.6 µM] | 32µM* | 56µM* | 20µM* | 20µM* | ? | 38*
